The values that follow come from PubChem BioAssay (NCI).

Among the test systems are NCI-H23 lung; NCI-H226 lung; NCI-H322M lung; HOP-62 NSCLC; NCI-H460 lung; HOP-92 NSCLC; NCI-H522 lung; 786-0 renal; COLO 205 colon; DU-145 prostate; K-562 leukemia; MALME-3M melanoma; MDA-MB-231 breast; RXF 393 renal; SF-268 CNS; SF-295 CNS; UACC-257 melanoma; M14 melanoma; SF-539 CNS; A549/ATCC NSCLC.
Common to all, as to assay: NCI-60 one-dose screen, 48 h (100 = growth as untreated, 0 = no growth, -100 = all killed)
What all share (settings): 10 µM unless noted

Molecules are shown by their SMILES. About 83,000 compounds went through this panel and 20% of them were active in at least one assay; those are over-represented in the sample as a whole.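 Cell lines were cultured in 96-well plates, exposed to a single compound concentration, and assessed for percent growth 48 hours later.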 Unmarked numbers belong to inactive results. Active and inactive are the calls of the source. How the source made its calls: active means growth percent below 10; inactive means the rest.

Turning to `O=c1cc(Cc2ccc([N+](=O)[O-])cc2)[nH]c(=O)[nH]1`, the growth in the assay on NCI-H23 lung was 99.2%; in the assay with NCI-H226 lung, 107%; in the assay on NCI-H322M lung, 112%; in the assay on HOP-62 NSCLC it was 93.3%; in the assay with NCI-H460 lung it was 109%; in the assay on HOP-92 NSCLC, 96.1%. Besides, the growth in the assay with NCI-H522 lung is 90.5%; with 786-0 renal it was 98.9%; in the assay on COLO 205 colon it was 100%; with DU-145 prostate it was 119%; in the assay with K-562 leukemia it was 111%; in the assay with MALME-3M melanoma, 99.9%. Moreover, the growth in the assay on MDA-MB-231 breast is 110%; in the assay on RXF 393 renal, 109%; in the assay on SF-268 CNS it was 106%; with SF-295 CNS, 122%; with UACC-257 melanoma it was 109%; in the assay on M14 melanoma, 104%.
With `CC(C)(C)OC(=O)NCCc1ccc(N=C=S)cc1`, the growth with NCI-H23 lung was 81.4%; in the assay with NCI-H226 lung, 99.1%; with NCI-H322M lung, 86.9%; in the assay with HOP-62 NSCLC, 70.1%; in the assay with NCI-H460 lung, 82.2%; in the assay with HOP-92 NSCLC, 39.4%. In addition, the growth in the assay on NCI-H522 lung was 16.1%; in the assay on 786-0 renal it was 80%; in the assay with COLO 205 colon, 72.4%; in the assay with DU-145 prostate, 64.6%; in the assay with K-562 leukemia, 57%; with MALME-3M melanoma it was 54.8%. The growth in the assay with MDA-MB-231 breast was 88.4%; in the assay on RXF 393 renal it was 54.9%; with SF-268 CNS it was 71.9%; in the assay with SF-295 CNS it was 55.5%; with SF-539 CNS it was 69.2%; with UACC-257 melanoma, 78.9%. Also, the growth with M14 melanoma was 75.3%.
Take `C=C1CCC2C(C)(CO)C(O)CCC2(C)C1C/C=C1/C(=O)OCC1Oc1ccccc1C` (stereo unspecified): the growth is 94% with NCI-H23 lung; 80% in the assay on NCI-H226 lung; 98.6% with NCI-H322M lung; 101% with HOP-62 NSCLC; 104% with NCI-H460 lung; 118% in the assay on HOP-92 NSCLC. Also, the growth was 23.8% with NCI-H522 lung; 98% in the assay on 786-0 renal; 105% with COLO 205 colon; 82.8% in the assay on DU-145 prostate; 30.6% in the assay on K-562 leukemia; 109% in the assay with MALME-3M melanoma. Moreover, the growth in the assay with MDA-MB-231 breast was 109%; with RXF 393 renal it was 109%; in the assay with SF-268 CNS it was 102%; in the assay on SF-295 CNS it was 97.6%; in the assay with SF-539 CNS it was 81.1%; in the assay with UACC-257 melanoma it was 83.5%. The growth in the assay with M14 melanoma is 67.1%.
For the compound `CCO/C=N/C1=C(C#N)C(c2ccc(Cl)cc2)c2c(c3ccccc3n(C)c2=O)O1` (stereo unspecified), the growth in the assay with NCI-H23 lung is 80.3%; in the assay on NCI-H226 lung it was 91.3%; in the assay with NCI-H322M lung, 85.9%; in the assay on HOP-62 NSCLC, 64.6%; in the assay on NCI-H460 lung it was 79.9%; with HOP-92 NSCLC, 79.2%. Besides, the growth in the assay with NCI-H522 lung is 58.7%; in the assay with A549/ATCC NSCLC, 63.4%; with COLO 205 colon, 71.5%; in the assay on DU-145 prostate, 95.1%; in the assay on K-562 leukemia it was 19.6%; in the assay on MALME-3M melanoma it was 55.7%. In addition, the growth in the assay with MDA-MB-231 breast was 51.2%; with RXF 393 renal, 56.8%; in the assay on SF-268 CNS, 80%; in the assay with SF-295 CNS, 57.3%; with SF-539 CNS, 72.2%; in the assay with UACC-257 melanoma, 90.3%. Besides, the growth in the assay on M14 melanoma is 57.2%.
Turning to `Cc1cc(N/N=C/c2nc(-c3ccccc3)oc2C)c2cc(Cl)ccc2n1`, the growth is -19.6% (active) with NCI-H23 lung; 81.4% with NCI-H226 lung; -54.8% (active) with NCI-H322M lung; 10.5% with HOP-62 NSCLC; -78.3% (active) in the assay on NCI-H460 lung; -61.9% (active) with HOP-92 NSCLC. Further, the growth in the assay on NCI-H522 lung was -59.4% (active); in the assay on 786-0 renal it was -83.1% (active); in the assay on COLO 205 colon, -71.9% (active); in the assay on DU-145 prostate it was -31.3% (active); in the assay on K-562 leukemia, -29.3% (active); with MALME-3M melanoma it was -88.9% (active). Further, the growth in the assay on MDA-MB-231 breast was -95.1% (active); in the assay with RXF 393 renal it was -88.3% (active); in the assay with SF-268 CNS, -60.3% (active); with SF-295 CNS, -85% (active); in the assay on SF-539 CNS, 8.72% (active); in the assay on UACC-257 melanoma, 106%. Also, the growth in the assay on M14 melanoma was -87.4% (active).
Regarding `C=C1C(=O)O[C@H]2[C@H]1CC/C(Cn1cc(CNC(=O)Cc3cn(C(=O)c4ccc(Cl)cc4)c4ccc(OC)cc34)nn1)=C\CC[C@@]1(C)O[C@@H]21`, the growth with NCI-H23 lung was 19.7%; with NCI-H226 lung it was 70.9%; with NCI-H322M lung, 88.3%; in the assay with HOP-62 NSCLC it was 78.6%; in the assay with NCI-H460 lung it was 88.5%; with HOP-92 NSCLC, -65.8% (active). For the same compound, the growth is -50.7% (active) in the assay with NCI-H522 lung; -82.7% (active) in the assay with 786-0 renal; -74% (active) with COLO 205 colon; 31.9% in the assay with DU-145 prostate; -22.6% (active) with K-562 leukemia; -76.1% (active) in the assay with MALME-3M melanoma. The growth is -24.1% (active) with MDA-MB-231 breast; -61.3% (active) in the assay on RXF 393 renal; 9.83% (active) in the assay with SF-268 CNS; 83.5% with SF-295 CNS; -83.7% (active) in the assay on SF-539 CNS; 10.4% with UACC-257 melanoma. Also, the growth in the assay with M14 melanoma is -32.4% (active).
Turning to `O=C1c2ccccc2-c2ccccc2C1(Cl)Cl`, the growth with NCI-H23 lung was -20.8% (active); in the assay with NCI-H226 lung, 88.4%; in the assay with NCI-H322M lung, 86.7%; in the assay with HOP-62 NSCLC it was -98% (active); in the assay on NCI-H460 lung, 4.08% (active); with HOP-92 NSCLC, -78.4% (active). Besides, the growth is -88.6% (active) in the assay with NCI-H522 lung; 103% in the assay with 786-0 renal; 92.3% with COLO 205 colon; -90.6% (active) with DU-145 prostate; -15.4% (active) with K-562 leukemia; -99.4% (active) in the assay with MALME-3M melanoma. The growth is -27.5% (active) in the assay with MDA-MB-231 breast; -95.6% (active) in the assay with RXF 393 renal; -83.8% (active) with SF-268 CNS; -91% (active) in the assay on SF-295 CNS; -94.8% (active) with SF-539 CNS; -93% (active) in the assay on UACC-257 melanoma. Moreover, the growth in the assay on M14 melanoma was -69.6% (active).
Turning to `C=CCn1cc(-c2nc3ccccc3s2)c2cc(-c3ccc4c5c(cccc35)C(=O)N(CCN3CCNCC3)C4=O)ccc21`, the growth was 86.3% with NCI-H23 lung; 63.9% in the assay on NCI-H226 lung; 97.5% in the assay on NCI-H322M lung; 82.7% in the assay with HOP-62 NSCLC; 89% with NCI-H460 lung; 72.1% in the assay on HOP-92 NSCLC. For the same compound, the growth in the assay on NCI-H522 lung is 92.4%; in the assay on A549/ATCC NSCLC, 85%; with COLO 205 colon, 107%; in the assay on DU-145 prostate, 101%; with K-562 leukemia, -51.9% (active); in the assay on MALME-3M melanoma it was 55.2%. For the same compound, the growth was 60.5% in the assay on MDA-MB-231 breast; 93.2% in the assay with RXF 393 renal; 89.9% in the assay on SF-268 CNS; 101% in the assay on SF-295 CNS; 91.1% with SF-539 CNS; 102% with UACC-257 melanoma. Also, in the assay with M14 melanoma, the growth was 82%.
